NPYLR7 agonist – activates Aedes aegypti NPYLR7 receptor; HEK293T NPYLR7/Galpha15, GCaMP6s calcium fluorescence; activation, % at 10 µM; actives 0.15% (n = 270,000); AID 1259423; in the data active = activation above about 40%;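 note: 0% = vehicle and 100% = reference agonist at the receptor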
hcGAS lum – blocks human cGAS activity | Q8N884 | recombinant h-cGAS, ATP depletion, Kinase-Glo luminescence | inhibition, % at 12.5 µM | actives 0.081% (n = 290,000);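 note: 0% = vehicle reaction and 100% = reaction without DNA for no activity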
mcGAS inh – blocks mouse cGAS activity; recombinant cGAS, Kinase-Glo ATP depletion luminescence; Q8C6L5; actives 0.15% (n = 160,000); inhibition, % at 12.5 µM;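 note: 0% = negative control wells and 100% = reference inhibitor with no enzyme activity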
Target sequence (Q8C6L5 whole entry, looked up): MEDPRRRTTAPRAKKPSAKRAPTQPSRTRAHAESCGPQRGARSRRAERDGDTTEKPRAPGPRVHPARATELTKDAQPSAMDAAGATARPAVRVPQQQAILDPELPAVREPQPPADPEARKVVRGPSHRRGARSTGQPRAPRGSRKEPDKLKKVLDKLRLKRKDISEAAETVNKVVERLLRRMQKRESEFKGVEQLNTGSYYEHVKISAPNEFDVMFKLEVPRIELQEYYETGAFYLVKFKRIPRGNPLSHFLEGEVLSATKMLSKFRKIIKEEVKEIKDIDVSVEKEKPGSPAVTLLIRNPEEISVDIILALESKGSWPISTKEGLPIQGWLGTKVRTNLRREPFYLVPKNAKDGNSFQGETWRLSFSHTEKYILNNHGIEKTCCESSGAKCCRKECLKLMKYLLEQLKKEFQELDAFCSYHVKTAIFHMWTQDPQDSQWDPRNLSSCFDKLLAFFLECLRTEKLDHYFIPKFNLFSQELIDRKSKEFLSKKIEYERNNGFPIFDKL
An asterisk follows results filed as active; ! = not confirmed by another sample. Rows were chosen to be rich in hits. Some 0.24% of all compounds tested hit in one or more screens of this group. Cut-off read from the data, not from the text of the source, unless noted: active = inhibition above about 40%; inactive = the rest.

Screening O=C(c1ccc2c3c(cccc13)CC2)C1CCCN(C(=O)c2n[nH]c3c2CCCC3)C1 (centres undefined) returned NPYLR7 agonist 6, hcGAS lum -2 and mcGAS inh -15.
CN1CCN(N=CC2C(=O)Nc3ccccc32)CC1 (centres undefined) was read as NPYLR7 agonist -12 and hcGAS lum 4.
CCC(C)NC(=O)CN(C)C(=O)c1csc(Nc2cccc(C(F)(F)F)c2)n1 (centres undefined) was read as hcGAS lum -9 and mcGAS inh -6.
Screening O=c1[nH]c(CCl)nc2sc3c(c12)CCN(Cc1ccccc1)C3 returned NPYLR7 agonist 45* and hcGAS lum 1.
Screening O=C(O)c1cccnc1C(=O)O returned NPYLR7 agonist 3, hcGAS lum 53*! and mcGAS inh -4.
CC1(C)O[C@@H]2C[C@@](OCc3ccc(C#N)cc3)(C(=O)NCCN3CCOCC3)CC(OCc3ccc(C(F)(F)F)cc3)[C@@H]2O1 (some centres undefined) was read as NPYLR7 agonist 5, hcGAS lum 2 and mcGAS inh -5.
`COc1cc(Br)c(OC)c(C(=O)O)c1` gave NPYLR7 agonist 7 and hcGAS lum -6.
CSc1nc(N2CCCCC2)c2cnn(CCNC(=O)c3ccccc3F)c2n1 was read as hcGAS lum -2 and mcGAS inh -7.
Screening CC(C)CN1C(=O)SC(Nc2ccccc2)C1=O (centres undefined) returned NPYLR7 agonist 16, hcGAS lum -8 and mcGAS inh -5.
Screening NC(=O)c1cc(-c2ccccc2)sc1NC(=O)CCl returned NPYLR7 agonist -8, hcGAS lum 4 and mcGAS inh 81*.
For CCN1C(=Cc2cc(C)[n+](CCO)c(C)c2)Sc2ccccc21 the results were NPYLR7 agonist 46, hcGAS lum 2 and mcGAS inh -1.
O=C1NC(=S)SC1=Cc1cc(Cl)c2c(c1)OCO2 was read as NPYLR7 agonist 3, hcGAS lum 14 and mcGAS inh 38.
Screening O=c1c(N=Nc2ccccc2Cl)c(-c2ccccc2)[nH]n1-c1nc(-c2ccccc2)cs1 returned NPYLR7 agonist 8, hcGAS lum 22 and mcGAS inh 3.
`Cc1cc(C(=O)NC(c2ccccc2)c2ccccc2)n2nc(C(C)(C)C)cc2n1` gave NPYLR7 agonist 21, hcGAS lum -3 and mcGAS inh 59*.
Screening O=c1c(O)c(-c2ccccc2)oc2cccc(O)c12 returned NPYLR7 agonist 1 and hcGAS lum -2.
COc1ccc(Cn2cnc3cnc(-c4cc(OC)c(OC)c(OC)c4)cc32)cc1OC was read as NPYLR7 agonist 9, hcGAS lum -5 and mcGAS inh -9.
`CCOCCOc1ccccc1C(=O)N1C[C@H]2CC=C(C)C[C@H]2C1` gave NPYLR7 agonist -7 and hcGAS lum 2.
Screening CCn1nc(CC(C)C)cc1C(=O)N(C)C1CCCN(C2Cc3ccccc3C2)C1 (centres undefined) returned NPYLR7 agonist -7, hcGAS lum 5 and mcGAS inh -2.
`N#CC(=Cc1ccc(C#N)cc1)c1nnc2n1CCCCC2` gave NPYLR7 agonist -6, hcGAS lum -4 and mcGAS inh 44*.
For c1ncn(CCCNC2CCC3(CCNCC3)CC2)n1 the results were NPYLR7 agonist 4 and hcGAS lum -9.
Screening CCOC(=O)CN1C(=O)SC(=Cc2ccc(Br)o2)C1=O returned NPYLR7 agonist -2, hcGAS lum -8 and mcGAS inh -5.
For CS(=O)(=O)Nc1nc2n(n1)C(c1ccccc1)CC(c1ccc(Cl)cc1)=N2 (centres undefined) the results were NPYLR7 agonist 66* and hcGAS lum 0.
For CC1=NN(c2cccc(C(=O)O)c2)C(=O)/C1=C\c1ccc(-c2cc([N+](=O)[O-])ccc2O)o1 the results were NPYLR7 agonist -17, hcGAS lum 5 and mcGAS inh 8.
O=C(Oc1ccc2oc(=O)sc2c1)C1CCCCC1 was read as NPYLR7 agonist -3, hcGAS lum -5 and mcGAS inh -4.
For NC(=O)NN=Cc1cc(Br)cc(Br)c1O the results were NPYLR7 agonist 1 and hcGAS lum 8.
For CCOC(=O)Cc1c(C)n2nc(C)cc2[nH]c1=O the results were NPYLR7 agonist -2 and hcGAS lum 58*.
`CCC(=O)Nc1sc2c(c1-c1nc3ccccc3s1)CCN(C(C)=O)C2` gave NPYLR7 agonist 0 and hcGAS lum -5.
For CCCCC(CC)CN=C(N)NC(N)=NCCCCCCN=C(N)NC(N)=NCC(CC)CCCC (centres undefined) the results were NPYLR7 agonist 46*!, hcGAS lum 4 and mcGAS inh -5.
Screening COCCN(CC(=O)N(CCc1c[nH]c2ccccc12)Cc1ccccc1OC)C(=O)Nc1cccc(C#N)c1 returned NPYLR7 agonist 22, hcGAS lum -5 and mcGAS inh -5.
Screening COc1ccc(CCNC(=O)c2c(C)noc2-c2cccs2)cn1 returned NPYLR7 agonist 4, hcGAS lum 1 and mcGAS inh 68*.
For COc1ccc(OC)c(CCNc2nc3cnc(-c4ccc(Cl)cc4)cc3n2C)c1 the results were NPYLR7 agonist 83*, hcGAS lum -6 and mcGAS inh -7.
`O=c1oc(-c2ccccc2Br)nc2ccccc12` gave NPYLR7 agonist 19, hcGAS lum -2 and mcGAS inh -5.
CC(C)N1CCN(c2nnc(C(=O)NCc3ccccc3)c3ccccc23)CC1 was read as NPYLR7 agonist 5 and hcGAS lum -12.
CC(C)CCCCCCNC(=O)C1CC2COCC(C1)C2=O (centres undefined) was read as NPYLR7 agonist 4 and hcGAS lum -5.
Screening CC(C)CNC(=O)N1CCCC(CC(=O)N2CCOC(C)(C)C2)C1 (centres undefined) returned NPYLR7 agonist 7 and hcGAS lum -4.
Screening Cc1ccccc1C1(O)CCN(CC2CCC(N)CC2)C1 (centres undefined) returned NPYLR7 agonist -2 and hcGAS lum -10.
`COc1cccc(Cc2c(C)nc(C)nc2N2CCN(C(=O)c3ccc(Cl)cc3)CC2)c1` gave NPYLR7 agonist 2, hcGAS lum -4 and mcGAS inh -4.
Screening NS(=O)(=O)c1ccc(NC(NC(=O)c2ccco2)C(=O)c2ccc(Cl)cc2)cc1 (centres undefined) returned NPYLR7 agonist 45* and hcGAS lum 0.
Screening CC(C)C(C(=O)O)N1C(=O)/C(=C/c2ccc(N(C)C)cc2)SC1=S (centres undefined) returned NPYLR7 agonist 54*, hcGAS lum -3 and mcGAS inh -7.
For C=CCN1C(=O)/C(=C\c2ccc(O)cc2)SC1=S the results were NPYLR7 agonist 55*, hcGAS lum -7 and mcGAS inh -6.
`Cc1cc(O)c(C=O)c2c1C(=O)Oc1c(C)c(O)c3c(c1O2)C(O)OC3=O` (centres undefined) gave NPYLR7 agonist -8 and hcGAS lum 42*.

Screening data from PubChem BioAssay.
